One experiment deals with HEK293. As to the kind of experiment: Cytotoxic Profiling of Annotated Libraries Using Quantitative High-Throughput Screening (AID 1296008). Further: potency means the concentration at half of the fitted maximal effect. On max response: on the % scale 0 is the no-effect control and ±100 the full control effect. To be noted: Five cell lines viability, CellTiter-Glo ATP luminescence, 48-72 h; max response: active compounds read low. The procedure, abridged:
(§1)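 Cells exposed to compounds for 48 or 72 hr at 37 degrees Celsius. Viability read as ATP-coupled luminescence with CellTiter-Glo after 10 min at room temperature.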

Experiment [1] deals with HaCat. The experiment is described as above. As to conditions: Five cell lines viability, CellTiter-Glo ATP luminescence, 48-72 h; max response: active compounds read low. The method in brief: as §1
Background: ATP-based viability assays read luminescence as a measure of living cells.

The test system of a further experiment is KB-3-1. The experiment is described as above. As to conditions: Five cell lines viability, CellTiter-Glo ATP luminescence, 48-72 h; max response: active compounds read low. The method in brief: as §1
The subject of a further experiment is NIH3T3. Described as above. As to conditions: Five cell lines viability, CellTiter-Glo ATP luminescence, 48-72 h; max response: active compounds read low. The procedure, abridged: as §1
For experiment [2], the system named is HACAT. As to the kind of experiment: qHTS assay to identify novel small-molecules to repurpose for Merkel cell carcinoma treatment (AID 1296009). To be noted: MCC and control cell lines, CellTiter-Glo viability, 72 h; at 44.8 µM (top of the series) unless noted. The procedure, abridged: (§2)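 Cells were treated for 72 hr at 37 degree celsius with compounds in 8- or 11-point dose response. Viability was read by CellTiter-Glo luminescence, normalized to no-cell (cytotoxicity) and DMSO controls.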

Another experiment concerns CRL-7250. In words: Cytotoxic Profiling of Annotated Libraries Using Quantitative High-Throughput Screening (AID 1296008). Further: potency means the concentration at half of the fitted maximal effect. On max response: on the % scale 0 is the no-effect control and ±100 the full control effect. To be noted: Five cell lines viability, CellTiter-Glo ATP luminescence, 48-72 h; max response: active compounds read low. The procedure, abridged:
as §1

A further experiment concerns HEK293T. In words: qHTS assay to identify novel small-molecules to repurpose for Merkel cell carcinoma treatment (AID 1296009). To be noted: MCC and control cell lines, CellTiter-Glo viability, 72 h; series mostly up to 44.8 µM. The procedure, abridged:
as §2
For orientation: Quantitative high-throughput screening tests each substance at several concentrations.

“And” between values parts separate entries of the source, which are not always exact repeats. Identical values can stand only once. Results filed as inconclusive are left out. Unmarked numbers belong to inactive results. The source made the active and inactive calls. The call rests on the fitted dose curve; in most records, active means well fitted inhibition curve with a large enough effect; inconclusive means small, poorly fitted or top-dose-only effect; inactive means flat fitted curve, though single readings scatter.
Further: nearly all actives have a fitted effect of over 60% in size.

As for `CN[C@H](CC(C)C)C(=O)N[C@H]1C(=O)N[C@@H](CC(N)=O)C(=O)N[C@@H]2C(=O)N[C@H]3C(=O)N[C@H](C(=O)N[C@H](C(=O)O)c4cc(O)cc(O)c4-c4cc3ccc4O)[C@H](O)c3ccc(c(Cl)c3)Oc3cc2cc(c3O[C@@H]2O[C@H](CO)[C@@H](O)[C@H](O)[C@@H]2O[C@H]2C[C@](C)(N)[C@H](O)[C@H](C)O2)Oc2ccc(cc2Cl)[C@H]1O`, the max response in the experiment with HEK293 was -10.3%; with KB-3-1 it was 5.98%; with NIH3T3, -4.89%. The call in the experiment on HaCat [1] and with HACAT [2] was inactive.

`O=c1[nH]c(=O)n([C@H]2C[C@@H](O)[C@@H](CO)O2)cc1F`: the Potency was 18.7 µM (active) in the experiment with CRL-7250, 13.2 µM (active) in the experiment with KB-3-1 and 0.0187 µM (active) with NIH3T3.

For the compound `CC(=O)ON=C1C(c2c(O)[nH]c3cc(Br)ccc23)=Nc2ccccc21`, the Potency in the experiment on HEK293 was 14.8 µM (active). In addition, the max response was -13.8% with HaCat [1] and -15.3% with KB-3-1.

As for `COc1cc(O)c2c(c1)C1OC1C[C@H](O)[C@H](O)C(=O)C=CC[C@H](C)OC2=O` (stereo not given in full), the Potency in the experiment on CRL-7250 is 26.4 µM (active); with HaCat [1], 23.5 µM (active); in the experiment on NIH3T3, 16.6 µM (active).

Regarding `CCOc1cc2c(c(F)c1OCC)C(=N)N(CC(=O)c1cc(N3CCOCC3)c(OC)c(C(C)(C)C)c1)C2`, the Potency in the experiment on HEK293 is 16.4 µM (active).

Turning to `OCCNC1CCCc2c1[nH]c1ccc(-c3ccccc3)cc21` (stereo not given), the Potency in the experiment with HEK293 is 13.2 µM (active); in the experiment with KB-3-1, 14.6 µM (active); with NIH3T3, 16.4 µM (active). The call in the experiment on HaCat [1] and in the experiment with HACAT [2] was inactive.

Consider `Cc1nc(NC(=O)N2CCC[C@@H]2C(N)=O)sc1-c1ccnc(C(C)(C)C(F)(F)F)c1`, for which the Potency is 14.8 µM (active) in the experiment with HEK293, 3.32 µM (active) in the experiment with HaCat [1], 8.33 µM (active) with KB-3-1 and 16.6 µM (active) in the experiment with NIH3T3.

Regarding `Oc1ccc(-c2ccc(-c3cc(Nc4cccc(CNC5CC5)c4)n[nH]3)cc2)c(O)c1`, the Potency is 1.18 µM (active) with HEK293 and 1.32 µM (active) with KB-3-1.

Take `CC(C)n1cnc2c(NCCc3ccc(O)cc3)nc(-c3csc4ccccc34)nc21`: in the experiment with NIH3T3, the max response is -7.93%.

On to `COC[C@H](NC(=O)c1cnc(C)s1)C(=O)N[C@@H](COC)C(=O)N[C@@H](Cc1ccccc1)C(=O)[C@@]1(C)CO1`, for which the Potency was 0.662 µM (active) with HaCat [1], 0.469 µM (active) with KB-3-1 and 0.833 µM (active) in the experiment on NIH3T3.

For `O=C(CCCCCCC(=O)Nc1cccnc1)NO`, the Potency with KB-3-1 is 14.8 µM (active).

For the compound `Cc1cnn(C)c1C(=O)Nc1cc(Nc2ccc3c(C=Cc4ccccn4)n[nH]c3c2)ccc1F`, the Potency with HEK293 is 3.72 µM (active); with NIH3T3 it was 13.2 µM (active).

In the case of `CC(O)(C#Cc1ccc2c(c1)N(c1nc(N)ncc1Cl)CC2)c1nccs1` (stereo not given), the values for the max response in the experiment on HaCat [1], in the experiment on KB-3-1 and in the experiment with NIH3T3 were -12.6%, -15.7% and -24.2%, respectively.

For `CCCNC(=O)[C@H]1O[C@H]1C(=O)N[C@H](C(=O)N1CCC[C@@H]1C(=O)OC)C(C)CC` (stereo not given in full), the compound was classed as inactive in the experiment on HaCat [1] and with HACAT [2].

With `O=[N+]([O-])c1cn2c(n1)OC[C@@H](OCc1ccc(OC(F)(F)F)cc1)C2`, the max response in the experiment on KB-3-1 is -6.53%; in the experiment on NIH3T3, -7.72%.

Regarding `CC(C)[C@H](CO)Nc1nc(Nc2cccc(Cl)c2)c2ncn(C(C)C)c2n1`, the Potency was 16.6 µM (active) with HaCat [1] and 10.5 µM (active) with NIH3T3.

Turning to `CC(C=CC1=C(C)CCCC1(C)C)=CC=CC(C)=CC(=O)Nc1ccc(O)cc1`, the Potency was 6.79 µM (active) with HEK293, 38.2 µM (active) with KB-3-1 and 48.1 µM (active) in the experiment with NIH3T3.

With `O=S(=O)(O)CCSSCCS(=O)(=O)O`, in the experiment on HEK293, the result was inactive. The max response was -4.2% with HaCat [1], 4.37% in the experiment on KB-3-1 and -4.2% in the experiment with NIH3T3. Further, in the experiment with HEK293T, the Potency result is “inactive”.

Turning to `CC[C@]12C=CCN3CC[C@@]4(c5cc([C@@]6(C(=O)OC)C[C@H]7C[C@@H](C(C)(F)F)CN(Cc8c6[nH]c6ccccc86)C7)c(OC)cc5N(C)[C@H]4[C@@](O)(C(=O)OC)[C@H]1OC(C)=O)[C@@H]32`, the max response with HaCat [1] was -0.147%. Moreover, the Potency with KB-3-1 is 0.0105 µM (active).

`Cc1cncc2cccc(S(=O)(=O)N3CCCN(C(=O)CN)C[C@@H]3C)c12`: the compound was classed as inactive in the experiment on HEK293. For the same compound, the values for the Potency with HaCat [1] and with NIH3T3 were 8.33 µM (active) and 26.4 µM (active), respectively. The max response with KB-3-1 was -18.7% and -19.4%. Moreover, the Potency entry in the experiment with HEK293T is “inactive”.

As for `C[N+](C)([O-])CCNc1ccc(NCC[N+](C)(C)[O-])c2c1C(=O)c1c(O)ccc(O)c1C2=O`, the Potency in the experiment on HEK293 is 5.26 µM (active); in the experiment on NIH3T3, 0.0935 µM (active). In the experiment on HaCat [1], the max response is -8.98%.

Consider `Cn1cc(C2=C(c3c4n(c5ccccc35)CCC(CN)C4)C(=O)NC2=O)c2ccccc21` (stereo not given), for which the Potency with HaCat [1] was 37.2 µM (active); with KB-3-1, 6.62 µM (active); with NIH3T3 it was 16.6 µM (active).

On to `CCc1cnn2c(NCc3ccc[n+]([O-])c3)cc(N3CCCC[C@@H]3CCO)nc12`, for which the results for the Potency with HEK293 and in the experiment on NIH3T3 were 0.0332 µM (active) and 0.105 µM (active), respectively.
